# Screening results from PubChem.
# BJeLR viability: BJeLR cell viability loss | actives 0.17% (n = 300,000) | inhibition, % (test concentration not listed) | BJeLR (HRASV12) viability, CellTiter-Glo ATP luminescence, 48 h; in the data active means inhibition above about 50%
# GDH-TPI inh: inhibits GDH-TPI coupling enzymes, artifact for Mtb FBA screen. inhibition, % at 4.8 µM. GDH-TPI coupled enzyme counterscreen, NADH absorbance. AID 588335. actives 1.2% (n = 360,000); in the data active means inhibition above about 30%;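 further: 0% = DMSO wells and 100% = wells lacking the enzyme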
# PrPC TRFRET: cell surface PrPC inhibition, primary TR-FRET screen | actives 0.43% (n = 370,000) | AID 720596 | inhibition, % at 13.8 µM | TR-FRET read-out | P04156; in the data active means inhibition above about 24%; further: 0% = median of the test wells and 100% = reference compound wells
# PrP 5UTR inh: inhibition of PrP 5' UTR reporter expression | cell-based PrP 5' UTR mRNA reporter, plate reader | inhibition, % (test concentration not listed) | actives 0.35% (n = 340,000) | AID 488862; in the data active means inhibition above about 52%; further: 0 = median of the neutral control wells
# PfHsp40 yeast: compounds rescuing yeast from Plasmodium falciparum HSP40 toxicity. S. cerevisiae expressing PfHsp40, growth rescue, ATP luminescence. growth rescue, % at 12.5 µM. actives 0.68% (n = 340,000); in the data active means growth rescue above about 28%, passing the limit was not always enough;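 further: yeast W303a lacking pdr1 and pdr3 grown in galactose medium; growth measured after three days at 30 °C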
# Mtb FBA inh: Mtb fructose-bisphosphate aldolase inhibition; AID 588726; purified M. tuberculosis FBA, fluorescence read-out; actives 2.3% (n = 360,000); P9WQA3; inhibition, % at 1 µM; in the data active means inhibition above about 27%;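 further: 0% = vehicle and 100% = reference inhibitor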
# PrPC confirm: cell surface PrPC inhibition, TR-FRET confirmation | inhibition, % at 13.8 µM | actives 65% (n = 1,500) | shares compounds with PrPC TRFRET | cell surface PrPC level; in the data active means inhibition above about 25%
# LD9 tox: counter-screen for PrPc inhibitors: cytotoxicity in LD9 cells | shares compounds with PrPC TRFRET | inhibition, % at 13.8 µM | AID 743201 | actives 29% (n = 1,500) | luminescence viability; in the data active means inhibition above about 9.5%
# An asterisk follows results filed as active; nt = no result given. Most compounds without a hit are left out; they make up all but 4.5% or so of the library.
SMILES,BJeLR viability,GDH-TPI inh,PrPC TRFRET,PrP 5UTR inh,PfHsp40 yeast,Mtb FBA inh,PrPC confirm,LD9 tox
O=C(COc1ccc2c3c(c(=O)oc2c1)CCC3)N1CCN(c2ccccc2)CC1,6,10,-2,-7,-1,9,nt,nt
N#Cc1c(SC(C(=O)O)c2ccccc2)nc2c(c1-c1cccs1)CCCC2 (stereo not given),-2,5,52*,-7,3,-3,52*,-9
COC(=O)C1=C(C)N(Cc2cccc(C(F)(F)F)c2)C(=NCc2cc(OC)c(OC)c(OC)c2)NC1CCc1ccccc1 (stereo not given),nt,nt,31*,nt,nt,nt,26*,5
CCOC(=O)C1=C(COC(=O)/C=C/c2ccc(OC)cc2)NC(=O)NC1C (stereo not given),nt,17,1,-16,-1,3,nt,nt
CC1CCN(Cc2nnnn2CCCC(=O)N(C)C(C)c2ccccn2)CC1 (stereo not given),0,5,2,-14,-1,-1,nt,nt
COC(=O)c1cc(Br)c(=O)n(-c2nccs2)c1,-10,-3,49*,-5,0,2,94*,-3
CC(=O)N1C[C@H]2CON(C)[C@H]2C[C@H]1c1ccc(-c2ccccc2)cc1,nt,-1,11,nt,nt,2,nt,nt
C[C@@H]1[C@@H](c2ccccc2)c2cc3ccccc3nc2-c2nc3ccccc3cc2[C@@H]1C(=O)N1CCCC1,nt,nt,9,nt,nt,nt,nt,nt
COc1ccc(-c2nnc(-c3ccc(Br)o3)o2)cc1OC,-13,11,60*,-25,0,2,76*,-3
Cc1occc1C(=O)N1CCN(C(=O)C2CCCO2)CC1 (stereo not given),9,2,47*,-3,-1,-2,5,-2
COc1ccccc1N1CCN(c2nc3ccccc3nc2C(C#N)C(=O)OC(C)C)CC1 (stereo not given),4,6,25*,-12,-1,-7,2,6
Cc1ccc(CN(C)C(=O)c2ccc3c(c2)NC(=O)CS3)o1,-5,10,3,-4,0,0,nt,nt
Cc1cc2ccccc2n1CCNC(=O)C(C)Oc1ccccc1 (stereo not given),10,3,41*,-1,0,0,30*,-4
Cc1cc2cc(CNC(=O)c3ccc(S(=O)(=O)N4CCOCC4)cc3)ccc2n1C,5,10,43*,-9,-1,3,45*,-6
COc1ccc(CCNC(=O)c2cc3ccccn3n2)cc1,nt,nt,6,nt,nt,nt,nt,nt
COc1ccc(C(=O)Nc2scc(-c3ccc(Cl)cc3Cl)c2C(N)=O)cc1,3,11,68*,-62,3,1,34*,6
O=C(C1CCN(c2ncnc3c2sc2cccc(F)c23)CC1)N1CCN(C(=O)C2CCCO2)CC1 (stereo not given),nt,nt,3,nt,nt,nt,nt,nt
C=C1C(=O)OC2CC3(C)OC3C3OC3C3=CC(OC3=O)C12 (stereo not given),nt,3,93*,nt,nt,0,80*,21*
CN(C)/C=C/C(=O)c1ccc(Oc2ncccn2)cc1,5,24,-3,-23,2,1,nt,nt
CNC(=O)OCc1nc(SSC(C)(C)C)n(C)c1COC(=O)NC,nt,-6,50*,-20,-2,-5,23,92*
Cc1ccc(-n2c(-c3ccc(Br)cc3)c[n+]3c2CCc2ccc4cccnc4c2-3)cc1,77*,-2,25*,-15,9,6,31*,46*
CCOc1cccc(CN(C)CC2CCCN(CCc3ccc(Cl)cc3)C2)c1O (stereo not given),-10,3,2,-6,1,4,nt,nt
COc1ccc([N+](=O)[O-])c(S(=O)(=O)c2ccccc2)n1,4,11,52*,nt,nt,1,-4,95*
COc1cc(/C=C/C(=O)O)ccc1OS(=O)(=O)c1c(C)c(C)cc(C)c1C,nt,6,-11,-19,-4,2,nt,nt
CCN1/C(=C/c2ccc3cccc(C)c3[n+]2CC)Sc2ccccc21,34,17,28*,-26,-1,-6,36*,54*
SMILES,BJeLR viability,GDH-TPI inh,PrPC TRFRET,PrP 5UTR inh,PfHsp40 yeast,Mtb FBA inh,PrPC confirm,LD9 tox
Cc1cccc2cc(C#N)c(NCCNC(=O)NC3CCCCC3)nc12,-3,0,7,-23,1,4,nt,nt
Clc1cccc(CNc2nc(-c3ccccn3)nnc2-c2ccccc2)c1,nt,nt,29*,nt,nt,nt,37*,43*
CC(C)(C)C(=O)c1cnc(Nc2ccccc2Cl)s1,-2,16,28*,-36,4,1,36*,1
O=C(CSc1nc2ccccc2n1Cc1ccccc1Cl)NN=C/C(Br)=C/c1ccccc1,nt,nt,-6,nt,nt,nt,nt,nt
Cc1ccccc1N1C(=O)C2CCCN2C1=S (stereo not given),nt,0,3,-16,-1,1,nt,nt
O=C(O)Cc1ccc(C(=O)c2ccc(Cl)cc2Cl)s1,7,-1,4,-12,0,-1,nt,nt
CCn1c(O)c(/C=C/C=C/C=Nc2ccccc2)sc1=S,0,1,-3,-40,-1,-3,nt,nt
O=C1C(=O)c2cccnc2-c2ncccc21,nt,nt,31*,nt,nt,-60,62*,99*
Cc1ccccc1C(=O)NCCCn1ccnc1,5,-4,-2,-28,-1,0,nt,nt
COc1ccc(CN[C@@H]2CC[C@@]34CCCN3C(=O)CCC[C@H]4C2)cc1,nt,nt,0,nt,nt,nt,nt,nt
O=C(CSc1ccc2ccccc2n1)N/N=C/c1ccc(O)cc1,-9,21,25*,-10,0,-5,23,1
CCOC(=O)CNC(=O)CSc1nc(Cc2cccs2)nc2ccccc12,-3,27,-3,-12,-1,1,nt,nt
CCC(NC(=O)Nc1nnc(C(F)(F)F)s1)(C(F)(F)F)C(F)(F)F,28,7,58*,-21,0,0,74*,54*
Cc1nnc(NC(=O)CCn2cnc3ccccc3c2=O)s1,-2,2,-6,-19,0,-2,nt,nt
COc1ccc(C(=O)C2(C(=O)Nc3cc(C)cc(C)c3)CC(c3ccccc3C(F)(F)F)=NO2)cc1 (stereo not given),nt,nt,1,nt,nt,nt,nt,nt
CCOC(=O)c1c(/N=C/N(C)C)sc(/C=N/Nc2ccccc2)c1-c1ccc(Cl)cc1,0,4,26*,-14,-1,-1,33*,-5
C1=C(CCNc2ncnc3c2[nH]c2ccccc23)CCCC1,nt,9,40*,-41,-1,5,40*,22*
Cc1cc(C)c(S(=O)(=O)Nc2cccc(S(=O)(=O)N3CCOCC3)c2)c(C)c1,0,-2,27*,-11,-1,-2,18,-10
O=C(Nc1cccc(S(=O)(=O)Nc2ccc(Cl)cc2)c1)c1cc2c(s1)CCCC2,-2,1,27*,-3,0,-1,32*,-3
S=c1[nH]nc(COc2ccccc2)n1Cc1ccccc1,-3,-5,4,-11,0,-4,nt,nt
